Molecules are shown by their SMILES. Inconclusive results are not listed. Where a call stands in place of a potency, no number is given. Active and inactive are the calls of the source. Calls come from the whole dose curve; as a rule, active = well fitted inhibition curve with a large enough effect; inconclusive = small, poorly fitted or top-dose-only effect; inactive = flat fitted curve, though single readings scatter.

The assay deals with Zika virus NS2B-NS3 protease. The assay is described as follows: Primary screen GU AMC qHTS for Zika virus inhibitors (AID 1347154). Note: nearly all actives have a fitted effect of over 70% in size. The conditions noted are these: Zika NS2B-NS3 unlinked protease, AMC fluorogenic substrate; series mostly up to 54.1 µM. Put shortly:
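Unlinked Zika NS2B hydrophilic domain/NS3 protease domain noncovalent complex (25 nM final) in 10 mM Tris-HCl pH 8.0, 0.01% Tween 20, with AMC peptide substrate. Fluorescence (ex 340, em 450 nm) change over 15 min, room temperature; percent inhibition fitted to 4-parameter Hill equation.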
For orientation: In qHTS, concentration-response curves come from the screen itself.
Regarding `COc1cc(N2CCC(C(N)=O)CC2)ccc1Nc1nc(N)c(Cl)c(Nc2ccccc2S(=O)(=O)C(C)C)n1`, the Potency entry was “inactive”. `COc1ccc(C[C@@H](C)[C@@H](C)Cc2ccc(OC)c(OC)c2)cc1OC`: the Potency result is “inactive”. Then `C[C@](Cc1c[nH]c2ccccc12)(NC(=O)OC1C2CC3CC(C2)CC1C3)C(=O)NC[C@H](NC(=O)CCC(=O)O)c1ccccc1` (stereo partly drawn), with “inactive”; and `C=CC[C@@H]1C=C(C)C[C@H](C)C[C@H](OC)[C@H]2O[C@@](O)(C(=O)C(=O)N3CCCC[C@H]3C(=O)O[C@H](C(C)=C[C@@H]3CC[C@H](O)[C@H](OC)C3)[C@@H](C)[C@@H](O)CC1=O)[C@@H](C)C[C@@H]2OC`, with “inactive”.

With `CC(=O)OCC(=O)[C@@]1(O)CC[C@H]2[C@@H]3CCC4=CC(=O)CC[C@]4(C)[C@@H]3C(=O)C[C@@]21C`, the Potency result is “inactive”. The entry for `CCCCOc1ccc(C(=O)Nc2ccc(F)cc2F)cc1` is “inactive”; for `CON=C(C(=O)N[C@@H]1C(=O)N2C(C(=O)O)=C(Cn3ccc(=N)n3CCO)CS[C@H]12)c1csc(N)n1` it is “inactive”.

`CN(C)CC(=O)N1CCC(c2ccc(NC(=O)c3ncc(C#N)[nH]3)c(C3=CCCCC3)c2)CC1`: the Potency result was “inactive”. `CN(C)c1ccc2cc(C(=O)N[C@@H](CCCN=C(N)CCl)C(=O)NCc3ccccc3)ccc2c1`: the Potency result is “inactive”. Then `CCOC(=O)C1=C(C)NC(=S)NC1c1cccc(O)c1` (stereo not drawn), with “inactive”. With `NC1=N[C@H]2[C@H](CS[C@H]2CCCCC(=O)O)N1`, the Potency entry is “inactive”. Then `c1ccc(CNc2nc(NCc3ccccc3)c3ccccc3n2)cc1`, with “inactive”; and `COc1ccc(S(=O)(=O)Nc2cccnc2Nc2ccc(O)cc2)cc1`, with “inactive”.

These data come from PubChem BioAssay (NCATS).
